Paper PMC4336329 (PLoS ONE, 2015)
About 14,000 (4.5%) of roughly 310,000 compounds showed an effect of 50% or more. The effect is printed as a negative number. The entries come from a sample that favours strong results as a whole.

These molecules were tested against human ether-à-go-go-related gene (hERG) potassium channel (human, UniProt Q12809) (assay: primary screen, population patch clamp on CHO cells stably expressing hERG; higher = less effect of the substance).
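Further: peak tail current of the secondary pulse compared with the same well before compound.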

Sequence of human ether-à-go-go-related gene (hERG) potassium channel (Q12809 whole entry, looked up): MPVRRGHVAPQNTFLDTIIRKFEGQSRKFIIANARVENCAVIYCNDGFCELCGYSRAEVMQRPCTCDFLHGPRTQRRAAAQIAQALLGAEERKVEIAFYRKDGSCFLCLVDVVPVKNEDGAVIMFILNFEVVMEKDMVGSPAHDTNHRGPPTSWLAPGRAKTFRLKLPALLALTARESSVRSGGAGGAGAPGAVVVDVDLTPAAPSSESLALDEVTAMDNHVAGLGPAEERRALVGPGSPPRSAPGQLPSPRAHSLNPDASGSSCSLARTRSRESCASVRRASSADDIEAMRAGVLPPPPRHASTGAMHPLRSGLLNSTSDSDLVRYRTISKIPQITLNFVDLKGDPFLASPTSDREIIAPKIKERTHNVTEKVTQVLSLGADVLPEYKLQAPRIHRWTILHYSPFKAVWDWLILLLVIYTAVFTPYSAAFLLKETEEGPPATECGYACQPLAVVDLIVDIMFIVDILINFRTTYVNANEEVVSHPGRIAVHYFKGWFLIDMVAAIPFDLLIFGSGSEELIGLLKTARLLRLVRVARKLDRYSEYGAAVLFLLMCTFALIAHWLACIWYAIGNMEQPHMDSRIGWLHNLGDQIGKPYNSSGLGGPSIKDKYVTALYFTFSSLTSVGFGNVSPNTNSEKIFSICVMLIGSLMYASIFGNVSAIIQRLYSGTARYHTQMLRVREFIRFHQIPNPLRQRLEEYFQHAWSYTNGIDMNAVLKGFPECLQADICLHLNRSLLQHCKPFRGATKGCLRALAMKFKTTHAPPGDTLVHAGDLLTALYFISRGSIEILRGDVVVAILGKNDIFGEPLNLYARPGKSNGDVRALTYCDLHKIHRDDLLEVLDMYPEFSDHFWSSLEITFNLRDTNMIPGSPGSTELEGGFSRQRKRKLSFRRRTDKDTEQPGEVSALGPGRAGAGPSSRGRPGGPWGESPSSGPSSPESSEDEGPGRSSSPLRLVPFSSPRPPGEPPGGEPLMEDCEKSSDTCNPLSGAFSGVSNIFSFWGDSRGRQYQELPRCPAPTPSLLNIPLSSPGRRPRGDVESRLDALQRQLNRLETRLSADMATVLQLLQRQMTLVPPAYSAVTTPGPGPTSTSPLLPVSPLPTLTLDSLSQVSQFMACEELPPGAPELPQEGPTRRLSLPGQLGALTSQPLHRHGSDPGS

Row | SMILES | hERG current change (%, negative = inhibition) at 10uM [%]
1 | CN(c1ccc(F)cc1)S(=O)(=O)c1ccc2[nH]cc(C(=O)O)c(=O)c2c1 | 13.8
2 | COc1cc(C)ccc1OCCCCN1CC(C)OC(C)C1.O=C(O)C(=O)O (centres unmarked) | -9.65
3 | Cc1c(CCC(=O)O)c(=O)oc2cc3occ(-c4ccc(Cl)cc4)c3cc12 | 21.7
4 | CCOC(=O)c1cc(-c2ccc(N3CCOCC3)cc2)nn1-c1ccccc1 | -48.9
5 | CCOCCCn1c(=NC(=O)c2ccco2)c(C(=O)OCC)cc2c(=O)n3cccc(C)c3nc21 | -74
6 | CCc1nnc(NC(=O)CSc2nnc(-c3ccoc3C)n2-c2cccc(C)c2)s1 | -58.3
7 | CCN(CC(=O)Nc1c(F)cccc1F)C(=O)CCNC(=O)c1ccc([N+](=O)[O-])cc1 | -55.4
8 | C#CCOCCOCCOCCNc1nc(N2CCN(C(=O)[C@H]([C@@H](C)CC)n3cc([C@@H](N)Cc4ccc(O)cc4)nn3)CC2)nc(N2CCN(C(=O)[C@H]([C@@H](C)CC)n3cc([C@@H](N)CC(C)C)nn3)CC2)n1.Cl | 0.378
9 | O=C(CN1C(=O)C2CCCCC2C1=O)Nc1ccccc1N1CCCC1 (centres unmarked) | 1.43
10 | c1ccc(CNc2ncnc3sc4c(c23)CCCC4)nc1 | -27.4
11 | CCCN(Cc1nnc(-c2cccs2)o1)C(=O)c1cccc(S(=O)(=O)N2CCOCC2)c1 | -25.3
12 | Cc1ccccc1OCC(=O)O/N=C(\N)Cc1cccs1 | 5.34
13 | CCN(CC(=O)Nc1c(F)cccc1F)C(=O)CSc1nc2ccccc2o1 | -1.64
14 | O=C(NCCc1ccccc1)c1ccc(S(=O)(=O)N2CCCC2)cc1 | -5.37
15 | CC(C)C(NS(=O)(=O)c1cccs1)C(=O)NCc1ccc2c(c1)OCO2 (centres unmarked) | -12
16 | Cc1cccc2c1Sc1ccccc1CC2=O | 0.0655
17 | COc1ccc(C(=O)Nc2ccc(CN3CCOCC3)cc2)cc1 | -1.82
18 | CS(=O)(=O)Nc1ccc(C2=NN(C(=O)c3ccco3)C(c3ccco3)C2)cc1 (centres unmarked) | -72.3
19 | COc1ccc(-c2[nH]ncc2CN2CCSCC2)c(OC)c1 | 14.7
20 | CN1CCc2c(sc3c2c(NCc2ccco2)nc2nnnn23)C1 | -71.8
21 | Cc1ccc(S(=O)(=O)Nc2c(C)n(C)n(-c3ccccc3)c2=O)cc1 | 9.73

Row | SMILES | hERG current change (%, negative = inhibition) at 10uM [%]
22 | COc1ccc(CN(C)CC(O)COc2ccc(C(=O)c3ccccc3)cc2)c(OC)c1OC (centres unmarked) | -63.7
23 | COc1ccccc1CCNC(=O)C(=O)NCC1OCCN1S(=O)(=O)c1ccc(Br)cc1 (centres unmarked) | -25.6
24 | COC(=O)c1ccc(NC(=S)N(Cc2cccnc2)Cc2ccco2)cc1 | -29.1
25 | CC(=O)c1cccc([N+](=O)[O-])c1 | 17.7
26 | COc1ccccc1N1CCN(C(=O)CSc2nc3ncnc(N)c3[nH]2)CC1 | 21.3
27 | CC(=O)NC(CC(=O)OCC(=O)c1c(N)n(CC(C)C)c(=O)n(C)c1=O)c1ccccc1 (centres unmarked) | -3.32
28 | Cc1ccc2nc(SCC(=O)N3CCN(c4ccccc4)CC3)[nH]c2c1 | 1.42
29 | CCOC(=O)c1cnn(C)c1NC(=O)c1ccc(Cl)cc1Cl | -24.5
30 | Cc1ccc(N/C(N)=N/c2nc(C(F)(F)F)cc(C(F)(F)F)n2)cc1 | 18.9
31 | Cc1cc(C)nc(SCc2nnc(SCC(N)=O)o2)n1 | 15.7
32 | CCOc1ccc(OCC(O)CNC2CCN(Cc3ccccc3)CC2)cc1.O=C(O)C(=O)O (centres unmarked) | -62.8
33 | CCn1c(SCC(=O)NC2CCCC2)nnc1-c1ccoc1C | 14
34 | CN(CC1CCCN(CCc2ccc(Cl)cc2)C1)C(=O)c1ccoc1 (centres unmarked) | -85.7
35 | Cc1ccc(N(Cc2ccccc2)C(=O)c2ccc(F)c(S(=O)(=O)N3CCOCC3)c2)cc1 | -82.7
36 | O=C(CCN1CCN(C/C=C/c2ccccc2)CC1)Nc1cccc(F)c1 | -77.9
37 | CCn1c(/C=C/c2cc[n+](C)cc2)nc2ccccc21.[I-] | 15
38 | Cc1nc(N=C(N)N)nc2ccccc12 | 23.6
39 | CCCCn1c(=NC(=O)c2ccc3c(c2)OCO3)c(C#N)cc2c(=O)n3cccc(C)c3nc21 | -5.68
40 | COc1ccc(C(CNC(=O)COc2ccccc2OC)N2CCCCC2)cc1 (centres unmarked) | -19.5
41 | CCOc1ncccc1C(=O)OCC(=O)Nc1ccc(C)c(S(=O)(=O)N2CCOCC2)c1 | -27
42 | Cc1ccc2nc(-c3ccc(NS(=O)(=O)c4ccc(F)c(F)c4)cc3)sc2c1 | 23.3

Row | SMILES | hERG current change (%, negative = inhibition) at 10uM [%]
43 | COc1ccc(OC)c(S(=O)(=O)N(C)CC(=O)N2CCN(c3ccccc3F)CC2)c1 | -6.63
44 | O=C(c1ccc(Cl)cc1)N1CCC(O)(CSc2ccc(Cl)cc2)CC1 | -44.4
45 | CCCNC(=O)CSc1nccn1Cc1ccco1 | 0.203
46 | CC(=O)c1sc(NC(=O)CSCc2c(C)noc2C)nc1-c1ccccc1 | -27.4
47 | CCn1ccnc1[C@@H]1C[C@H]2CN(Cc3cccc(Cl)c3)C(=O)[C@]23CCCN13 | -39.3
48 | CCOc1ccc(N(CC(=O)NCCc2ccc(OC)cc2)S(C)(=O)=O)cc1 | -0.0301
49 | CCC(=O)Nc1ccc(N/C(N)=N/c2nc(C)cc(C)n2)cc1 | -4.25
50 | CCCCn1c(SCC(=O)NC2CC2)nc2ccccc2c1=O | -4.62
51 | NC(=O)NC(=O)C(c1ccccc1)N1CCN(S(=O)(=O)c2ccc(Br)s2)CC1 (centres unmarked) | -52.2
52 | N#Cc1c(-c2ccccc2)nc(-c2ccccc2)[nH]c1=O | 13.4
53 | O=C(CSc1ncnc2c1nnn2Cc1ccc(F)cc1)NC1CCCCC1 | 11.8
54 | COC(=O)c1ccc(C(=O)OC)c(NC(=O)CN(C)Cc2ccc(Cl)c(Cl)c2)c1 | 5.46
55 | CCOC(=O)c1cccc(NC(=O)CNC(=O)C2CCCCC2)c1 | -3.8
56 | COc1ccccc1N1CCN(C(=O)C(C)CS(=O)(=O)c2ccc3c(c2)NC(=O)CS3)CC1 (centres unmarked) | 4.07
57 | Cc1ccc(C(=O)N/C(=C\c2ccc(F)cc2)C(=O)NCc2ccncc2)cc1 | -75.9
58 | N=c1c(C(=O)NCc2ccc(F)cc2)cc2c(=O)n3ccccc3nc2n1Cc1cccnc1 | -76.2
59 | CC(NC(=O)c1ccc(OC2CCN(Cc3ccccn3)CC2)cc1)c1ccccc1 (centres unmarked) | -20.3
60 | O=C(O)c1ccc(/C=C2\SC(=S)N(NC(=O)c3ccccc3[N+](=O)[O-])C2=O)cc1 | 12.4
61 | CC(C)N(CCCNC(=O)Cn1ncc2c([nH]c3ccccc32)c1=O)Cc1ccccc1 | -48.1
62 | CC1(C)CC(=O)C(C=NC2CCCCC2)=C(O)C1 | -10.2
63 | CCOc1ccc2[nH]c3c(N4CCC5(CC4)OCCO5)ncnc3c2c1 | 5.84

Row | SMILES | hERG current change (%, negative = inhibition) at 10uM [%]
64 | CC(C(=O)N1CCCC1)c1ccc([N+](=O)[O-])cc1 (centres unmarked) | -0.0422
65 | COc1ccc(NC(=O)COc2ccc(-c3nn(C)c(=O)c4ccccc34)cc2)cc1 | 18.2
66 | O=C(c1cncc(Br)c1)N1CCN(c2ccc([N+](=O)[O-])cc2)CC1 | -77
67 | CCC(C)NS(=O)(=O)c1ccc(NC(=O)c2ccc([N+](=O)[O-])cc2Cl)cc1 (centres unmarked) | -88.7
68 | COC(=O)[C@@]1(Cc2ccc(F)cc2)[C@H]2c3cc(C(=O)N(C)C)n(CCc4ccc(OC)c(Br)c4)c3C[C@H]2CN1C(=O)c1ccccc1 | -2.99
69 | COCC1CCN(C(=O)c2ccc3oc(Cc4ccccc4)nc3c2)C1 (centres unmarked) | -0.23
70 | O=C(COc1ccccc1Cl)Nc1ccc2c(c1)OCO2 | 11.1
71 | COc1ccc(CCN(C)C(=S)NC(=O)c2ccc(F)cc2Cl)cc1OC | -20.4
72 | O=c1cc(-c2ccccc2)[nH]c2ccccc12 | -11.4
73 | Cl.O=[N+]([O-])c1ccc2ncnc(N3CCN(Cc4ccc5c(c4)OCO5)CC3)c2c1 | -24.6
74 | Cn1c(=Nc2ccc(N3CCOCC3)cc2)ccc2ccccc21 | -47.5
75 | C/C(=N/Nc1ccnc2cc(Cl)ccc12)c1ccc(O)cc1 | -6.2
76 | CCC(CC)NC(=O)c1cc(S(=O)(=O)N2CCCCC2)ccc1N1CCOCC1 | -20.3
77 | O=C(COc1ccccc1)NCc1nnc2c3ccccc3c(-c3ccccc3)nn12 | -64.6
78 | COCCCNC(=O)CCc1c(C)nc2c(c(C)nn2-c2ccc(C)cc2)c1C | -7.71
79 | CC(c1ccccc1)n1c(CCCO)nc2ccccc21 (centres unmarked) | -2.26
80 | O=C(CN1CCCCCC1)NCc1ccccc1 | 10.1
81 | Br.CCCCCCCCCn1c2c(c(=N)c3c1CCC3)CCC2 | -74.1
82 | CCC1CCCCN1C(=O)Nc1cccc(NC(=O)N2CCCCC2CC)c1 (centres unmarked) | 9.57
83 | COc1ccc(Nc2nc(NCC3CCCO3)c3ccccc3n2)c(OC)c1.Cl (centres unmarked) | -71.7
